This is an account of results in PubChem BioAssay AID504444 (National Center for Advancing Translational Sciences (NCATS), 2011).

The whole screen tested about 360,000 compounds, of which about 7,500 (2.1%) were called active. About 20% were inconclusive and are not listed. The list comes from a sample in which actives are over-represented; it also holds similar structures and randomly drawn compounds. Values without a mark were called inactive. The call rests on the fitted dose curve; in most records, active means well fitted inhibition curve with a large enough effect; inconclusive means small, poorly fitted or top-dose-only effect, or effect the other way; inactive means flat fitted curve, though single readings scatter.
On the % scale 0 is the no-effect control and ±100 the full control effect; potency means the concentration at half of the fitted maximal effect.

A short description of this assay: Nrf2 qHTS screen for inhibitors. Further: nearly all actives have a fitted effect of over 60% in size. The conditions noted are these: A549 ARE-Fluc reporter, luciferase luminescence, 18-24 h; series mostly up to 46 µM; activity change, negative = inhibition: at the top concentration. In a few lines:
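Cells were seeded and rested 2 h, then exposed to compounds for 18-24 h. CellTiter-Fluor was read first as a viability measure. BugLite was added 15 min before the final luminescent read of ARE-luciferase activity in A549 cells.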
For orientation: Quantitative high-throughput screening tests each substance at several concentrations.
`CCCC12CN3CC(CCC)(CN(C1)C3c1c[nH]c3ccc(OC)cc13)C2=O` (configuration not stated): the “activity change, negative = inhibition” value is -15.7%.
Take `COc1cccc(CNS(=O)(=O)c2ccc3c(c2)CC(C)N3C(C)=O)c1` (configuration not stated): the “activity change, negative = inhibition” value was -2.36%.
`COc1ccc(NC(=O)NC(C)c2c(-n3cccc3)sc(C)c2C)cc1OC` (configuration not stated): the Potency is 20.6 µM (active).
Regarding `Cc1ccc(Nc2c(-c3ccc(C)cc3)nc3cnccn23)cc1`, the activity change, negative = inhibition is -2.28% [at 9.27 µM].
Take `Cc1cc([N+](=O)[O-])c(=O)[nH]c1C`: the “activity change, negative = inhibition” value was -28.4%.
As to `CC1=C(C(N)=O)C(c2ccc(Br)cc2)n2ncnc2N1` (configuration not stated), the “activity change, negative = inhibition” value was -20%.
As to `CC(=O)NCc1ccc(-c2csc(NC(=O)CCCc3nc4ccccc4c(=O)[nH]3)n2)cc1`, the “activity change, negative = inhibition” value was 4.73%.
For the compound `CC1Sc2ccc(S(=O)(=O)CCC(=O)NCc3ccccc3Cl)cc2NC1=O` (configuration not stated), the “activity change, negative = inhibition” value is -8.63%.
For `O=C(NCCS(=O)(=O)NCc1ccc(F)cc1)c1ccccc1`, the “activity change, negative = inhibition” value is 3.15%.
Regarding `O=S(=O)(c1ccc2c(c1)OCCCO2)N1CCN(S(=O)(=O)c2c(F)cccc2F)CC1`, the “activity change, negative = inhibition” value was 18.5%.
Still for that read-out and setting: to `COc1ccc2c(c1)c(N1CCCC1=O)c(C(=O)Nc1ccc(OC)c(Cl)c1)n2C` belongs -35.3%.
Regarding `Cc1cc(C)cc(NC(=O)CSc2oc(-c3ccccc3)nc2S(=O)(=O)c2ccc(Cl)cc2)c1`, the “activity change, negative = inhibition” value was 4.62% [at 9.27 µM].
As for `O=C(NCc1ccccc1)c1cccc(NC(=O)C2CCCCC2)c1`, the “activity change, negative = inhibition” value was -2.53%.
For the compound `Cc1ccc(-c2nn(CCC(=O)Nc3ccc(Cl)c(Cl)c3)c(=O)c3ccccc23)cc1`, the “activity change, negative = inhibition” value was -4.96%.
As for `CCCOC(=O)c1[nH]c2c(c1C)C(=O)CC(c1cccs1)C2` (configuration not stated), the “activity change, negative = inhibition” value is 2.43%.
For `O=C1CC(c2ccccc2)=NN1c1ccc([N+](=O)[O-])cc1`, the “activity change, negative = inhibition” value was -13.5%.
Consider `COc1cc(F)c(S(=O)(=O)N2CCCN(S(=O)(=O)c3ccc(N)cc3)CC2)c(F)c1`, for which the “activity change, negative = inhibition” value was -10%.
Turning to `Clc1cccc(N=C2NN=C(c3ccc4c(c3)OCCO4)CS2)c1`, the Potency is 5.17 µM (active).
Take `Cc1ccc(NC(=O)CCNC(=O)c2ccc([N+](=O)[O-])cc2)cc1S(=O)(=O)N1CCOCC1`: the “activity change, negative = inhibition” value is 3.63%.
Still for that read-out and setting: the same measure for `Cc1ccc(NC(=O)C2CC2)cc1S(=O)(=O)N1CCOCC1`: 3.69%; for `Cc1cc(=O)n2[nH]c(-c3cccc(Cl)c3)cc2n1`: 7.12%; for `NS(=O)(=O)c1ccc(CCNC(=O)NC2CCCCC2)cc1`: 2.98%.
For `COc1ccc(-c2noc(CCC(=O)N(C)c3ccccc3C)n2)cc1`, the Potency is 20.6 µM (active).
As to `COc1ccccc1N1CCN(C(=O)CCS(=O)(=O)c2ccc3c(c2)NC(=O)C(C)S3)CC1` (configuration not stated), the “activity change, negative = inhibition” value was -2.57%.
On to `O=C(CSc1nc2ccccc2c(=O)n1Cc1ccc(F)cc1)NCC1CCCO1` (configuration not stated), for which the “activity change, negative = inhibition” value is 6.13%.
Turning to `COc1ccc2cc(CNc3ccc(OC)c(OC)c3)c(=O)n(CC(=O)Nc3ccccc3F)c2c1`, the “activity change, negative = inhibition” value was 0.0911%.
As for `Cc1ccc(C)c(N2CCN(C(c3ccccc3)c3nnc(-c4ccccc4)o3)CC2)c1` (configuration not stated), the “activity change, negative = inhibition” value is 0.91%.
As to `COc1ccc(S(=O)(=O)NCc2cccnc2)cc1NC(=O)c1ccc(C)cc1`, the “activity change, negative = inhibition” value is -15.4%.
Take `O=[N+]([O-])c1ccccc1/C=C/CN1CCCC(CO)C1` (configuration not stated): the “activity change, negative = inhibition” value was -4.92%.
With `CCOC(=O)c1ccc(NC(=O)C2CC(=O)N(c3ccc4c(c3)OCCO4)C2)cc1` (configuration not stated), the “activity change, negative = inhibition” value was -15.5%.
Turning to `COc1ccccc1C(=O)Nc1ccc(OCc2nnc3c4ccccc4c(C)nn23)cc1`, the Potency is 9.2 µM (active).
Regarding `Cc1ccc(NC(=O)NC2CCCCC2)cc1S(=O)(=O)N1CCOCC1`, the “activity change, negative = inhibition” value is -20.2%.
On to `CCN(CC)S(=O)(=O)c1cccc(NC(=O)c2ccc(S(=O)(=O)N3CCCC3)cc2)c1`, for which the Potency was 23.1 µM (active).
On to `O=C(Nc1ccn(Cc2ccccc2F)n1)c1ccc(COc2ccc(Cl)cc2Cl)o1`, for which the Potency is 25.9 µM (active).
As for `Cc1cc(-c2ccc(C)c(S(=O)(=O)Nc3ccc(S(N)(=O)=O)cc3)c2)on1`, the “activity change, negative = inhibition” value was 2.52%.
`O=C(Nc1ccc(OC(F)(F)F)cc1)C1CCCN(S(=O)(=O)c2ccc(Br)s2)C1` (configuration not stated): the “activity change, negative = inhibition” value was -12.6%.
Still for that read-out and setting: the same measure for `O=c1c2ccccc2n(Cc2cccc(Cl)c2)c(=O)n1Cc1ccccc1`: -5.53% [at 9.27 µM]; for `COc1ccc(C2Nc3cccc(OC)c3C(=O)N2Cc2ccccc2)cc1COc1ccc(NC(C)=O)cc1` (configuration not stated): -11.2%; for `Cc1ccccc1Nc1nn2c(=O)c3ccc(C(=O)NCCc4ccc(Cl)cc4)cc3nc2s1`: -7.63%.
Turning to `O=C(NCC1CCCCC1)NCC1CCCCC1`, the “activity change, negative = inhibition” value is 6.58%.
Still for that read-out and setting: the same measure for `Oc1ccc(Cl)cc1C1C=C(c2ccc3c(c2)OCO3)NC(c2ccc(F)c(Br)c2)N1` (configuration not stated): -10.6%.
On to `COc1ccc(C(=O)NC2CC(C)(C)Cc3c2cnn3-c2ccccc2)c(OC)c1` (configuration not stated), for which the Potency was 18.4 µM (active).
Take `CCCCCCn1c(CN2CCCCC2)nc2c1c(=O)n(C)c(=O)n2C`: the “activity change, negative = inhibition” value was 5.48%.
Take `Cc1cc(-c2ccc(C)c(S(=O)(=O)NC(C)Cc3ccco3)c2)on1` (configuration not stated): the Potency was 18.4 µM (active).
As for `CCOC(=O)c1ccc(NC(=O)C2CC(=O)NC(=Nc3ccc(C)c(C)c3)S2)cc1` (configuration not stated), the “activity change, negative = inhibition” value is 2.13%.
With `COc1ccc(N2CCN(C(=O)CSCc3nc(-c4ccccc4Cl)oc3C)CC2)cc1`, the Potency is 1.84 µM (active).
In the case of `COc1ccccc1Nc1c2c(nc3ccc(NC(=O)/C=C/c4cc(OC)c(OC)c(OC)c4)cc13)CCCC2`, the activity change, negative = inhibition is 4.54% [at 9.27 µM].
